Experimental data from PubChem BioAssay (NCATS).
Inconclusive results are not listed. Calls of active or inactive are those of the source. Calls follow the shape of the dose curve; as a rule, active = well fitted curve in the direction sought with a large enough effect; inconclusive = small, poorly fitted or top-dose-only effect, or another doubt; inactive = no such curve, though single readings can be large; an effect the other way counts as inactive or inconclusive.

What was measured:
[1] = Quantitative High-Throughput drug screen in 47 multiple myeloma cell lines against the NCATS MIPE library collection: EJM_DSMZ cell viability assay (AID 1918926; also: nearly all actives have a fitted effect of over 30% in size)
Summary of the method: (§1)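 qHTS of the MIPE 4.0 collection: 500 myeloma cells/well, 48 h drug exposure at 37C in 5% CO2, then CellTiter-Glo for 5 min at room temperature before luminescence reading.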

[2] = Quantitative High-Throughput drug screen in 47 multiple myeloma cell lines against the NCATS MIPE library collection: AMO1_DSMZ cell viability assay (AID 1918927; also: nearly all actives have a fitted effect of over 30% in size)
Summary of the method: as §1

[3] = Quantitative High-Throughput drug screen in 47 multiple myeloma cell lines against the NCATS MIPE library collection: Karpas620_DSMZ cell viability assay (AID 1918959); also: nearly all actives have a fitted effect of over 30% in size
Summary of the method: (§2)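 CellTiter-Glo luminescence (ATP) after 48 h compound exposure, 37C/5% CO2; 500 cells/well; MIPE 4.0 approved/investigational drugs pinned in; DMSO = 100%, media only = 0% viability.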

[4] = Quantitative High-Throughput drug screen in 47 multiple myeloma cell lines against the NCATS MIPE library collection: KMM1_JCRB cell viability assay (AID 1918960); also: nearly all actives have a fitted effect of over 30% in size
Summary of the method: (§3)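 ATP readout (CellTiter-Glo), 48 h drug incubation, 37 °C/5% CO2, 500 cells per well; normalisation to DMSO (100%) and media-only (0%) controls.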

[5] = Quantitative High-Throughput drug screen in 47 multiple myeloma cell lines against the NCATS MIPE library collection: JIM3_ECACC cell viability assay (AID 1918963; also: nearly all actives have a fitted effect of over 35% in size)
Summary of the method: as §2

[6] = Quantitative High-Throughput drug screen in 47 multiple myeloma cell lines against the NCATS MIPE library collection: JIM1_ECACC cell viability assay (AID 1918964)
Summary of the method: as §1

[7] = Quantitative High-Throughput drug screen in 47 multiple myeloma cell lines against the NCATS MIPE library collection: JJN3_DSMZ cell viability assay (AID 1918966; also: nearly all actives have a fitted effect of over 50% in size)
Summary of the method: as §1

[8] = Quantitative High-Throughput drug screen in 47 multiple myeloma cell lines against the NCATS MIPE library collection: H1112_PLB cell viability assay (AID 1918967; also: nearly all actives have a fitted effect of over 30% in size)
Summary of the method: as §1

[9] = Quantitative High-Throughput drug screen in 47 multiple myeloma cell lines against the NCATS MIPE library collection: Karpas25_ECACC cell viability assay (AID 1918968; also: nearly all actives have a fitted effect of over 35% in size); conditions: Karpas25 myeloma viability, CellTiter-Glo ATP, 48 h
Summary of the method: as §1

[10] = Quantitative High-Throughput drug screen in 47 multiple myeloma cell lines against the NCATS MIPE library collection: KMS12BM_JCRB cell viability assay (AID 1918971); also: nearly all actives have a fitted effect of over 35% in size
Summary of the method: as §1

[11] = Quantitative High-Throughput drug screen in 47 multiple myeloma cell lines against the NCATS MIPE library collection: KMS12PE_JCRB cell viability assay (AID 1918972); also: nearly all actives have a fitted effect of over 30% in size; as to viability: series mostly up to about 46 µM
Summary of the method: (§4)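 Myeloma cells (500 per well) were exposed to MIPE 4.0 compounds by pin transfer and incubated 48 hours at 37C, 5% CO2. Viability was read as ATP by CellTiter-Glo luminescence, normalised to DMSO (100%) and media-only (0%) wells.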

[12] = Quantitative High-Throughput drug screen in 47 multiple myeloma cell lines against the NCATS MIPE library collection: KMS20_JCRB cell viability assay (AID 1918973); also: nearly all actives have a fitted effect of over 45% in size
Summary of the method: as §1

[13] = Quantitative High-Throughput drug screen in 47 multiple myeloma cell lines against the NCATS MIPE library collection: Delta47_JCRB cell viability assay (AID 1918925; also: nearly all actives have a fitted effect of over 45% in size)
Summary of the method: as §1

[14] = Quantitative High-Throughput drug screen in 47 multiple myeloma cell lines against the NCATS MIPE library collection: ARP1_JJKsccF8 cell viability assay (AID 1918928; also: nearly all actives have a fitted effect of over 40% in size)
Summary of the method: as §3

[15] = Quantitative High-Throughput drug screen in 47 multiple myeloma cell lines against the NCATS MIPE library collection: KMS27_JCRB cell viability assay (AID 1918970); also: nearly all actives have a fitted effect of over 30% in size
Summary of the method: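 Myeloma cells (500 per well) were exposed to MIPE 4.0 compounds for 48 h at 37 °C, 5% CO2; viability was read as ATP luminescence with CellTiter-Glo, normalized to DMSO-only (100%) and media-only (0%) wells.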

[16] = Quantitative High-Throughput drug screen in 47 multiple myeloma cell lines against the NCATS MIPE library collection: ARD_JJKsccE7 cell viability assay (AID 1918929)
Summary of the method: as §1

[17] = Quantitative High-Throughput drug screen in 47 multiple myeloma cell lines against the NCATS MIPE library collection: Karpas417_ECACC cell viability assay (AID 1918961); conditions: Karpas417 myeloma viability, CellTiter-Glo ATP luminescence, 48 h
Summary of the method: as §4

[18] = Quantitative High-Throughput drug screen in 47 multiple myeloma cell lines against the NCATS MIPE library collection: KHM11_PLB cell viability assay (AID 1918962); conditions: KHM11 myeloma cell viability, CellTiter-Glo ATP luminescence, 48 h; also: nearly all actives have a fitted effect of over 35% in size
Summary of the method: as §2

[19] = Quantitative High-Throughput drug screen in 47 multiple myeloma cell lines against the NCATS MIPE library collection: INA6_PLB cell viability assay (AID 1918965; also: nearly all actives have a fitted effect of over 55% in size); conditions: INA6 myeloma viability, CellTiter-Glo ATP luminescence, 48 h
Summary of the method: as §4

[20] = Quantitative High-Throughput drug screen in 47 multiple myeloma cell lines against the NCATS MIPE library collection: KMS21BM_JCRB cell viability assay (AID 1918974); conditions: ATP luminescence, 48 h
Summary of the method: as §1

Measured: Potency
Potency is read from the fitted curve at half-maximal effect.

COc1ccc(C(=O)N2CCCC2=O)cc1
active: [4] 1870 nM | [6] 3320 nM | [9] 935 nM
inactive: [1] | [2] | [3] | [5] | [7] | [8] | [10] | [11] | [12]

COC(=O)C1=CCCN(C)C1
active: [9] 5900 nM | [15] 3 nM
inactive: [13] | [1] | [14] | [3] | [4] | [5] | [8] | [10] | [11]

C[C@@H]1C[C@@H]([C@H](O)CC2CC(=O)NC(=O)C2)C(=O)[C@@H](C)C1
active: [13] 743 nM | [1] 3320 nM | [2] 469 nM | [14] 52.6 nM | [16] 166 nM | [3] 662 nM | [4] 209 nM | [17] 469 nM | [18] 372 nM | [5] 418 nM | [6] 148 nM | [19] 118 nM | [7] 187 nM | [8] 1050 nM | [9] 1050 nM | [15] 1050 nM | [10] 209 nM | [11] 418 nM | [12] 1660 nM | [20] 526 nM

O=C(O)c1nn(Cc2ccc(Cl)cc2Cl)c2ccccc12
inactive: [1] | [14] | [16] | [5] | [6] | [7] | [8] | [15] | [11]
